From PubChem
TRb-SRC2 inh = disrupts binding of human TR beta to SRC2; TRbeta-SRC2 peptide binding, fluorescence polarization; receptor liganded with 1 µM T3; Potency, µM (doses to about 106 µM), without a hit: at the highest dose activity change, negative = inhibition, hits mostly inhibitors; 0.065% of 280,000 active;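 further: potency means the concentration at half of the fitted maximal effect; plate controls were bound peptide for no effect and peptide without receptor for full effect; nearly all actives have a fitted effect of over 50% in size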
Target sequence (P10828 whole entry, looked up): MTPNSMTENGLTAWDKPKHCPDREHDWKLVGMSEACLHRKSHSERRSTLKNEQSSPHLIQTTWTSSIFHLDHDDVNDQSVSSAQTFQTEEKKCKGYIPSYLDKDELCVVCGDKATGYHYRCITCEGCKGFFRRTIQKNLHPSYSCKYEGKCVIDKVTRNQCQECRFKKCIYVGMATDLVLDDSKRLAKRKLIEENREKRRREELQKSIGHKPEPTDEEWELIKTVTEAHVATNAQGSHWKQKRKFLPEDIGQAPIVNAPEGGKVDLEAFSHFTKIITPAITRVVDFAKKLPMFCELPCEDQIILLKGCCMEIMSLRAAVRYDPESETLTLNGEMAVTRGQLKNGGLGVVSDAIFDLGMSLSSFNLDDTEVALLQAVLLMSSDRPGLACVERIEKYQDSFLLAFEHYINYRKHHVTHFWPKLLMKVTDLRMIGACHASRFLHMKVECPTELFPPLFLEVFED
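Fluorescence polarization of 20 nM Texas Red SRC2 peptide (20-aa NR interaction domain) bound to 0.6 uM human TRb ligand-binding domain, with 1 uM T3, after 5 hr at ambient temperature; inhibition seen as decreased polarization.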
FBPA coupling cs = counter-screen for Giardia aldolase inhibitors: coupling enzyme system | 0.67% of 290,000 active | activity change, negative = inhibition, % at 58.2 µM, hits read low | coupling enzyme system counterscreen, AmpLite Red fluorescence; in the data active means activity change below about -30%; further: on the % scale 0 is the no-effect control and ±100 the full control effect
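Final compound at 57.5 uM, incubated 10 min at RT with coupling enzyme reagent (glyceraldehyde-3-phosphate), then 20 min with substrate and AmpLite Red detection. Fluorescence read at 525/598 nm; tests interference with the coupling assay, not aldolase inhibition.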
HttQ103 aggreg = reduces HttQ103-GFP aggregates in PC12 cells. 1.1% of 220,000 active. AID 1688. PC12 HttQ103-GFP aggregates, Acumen cytometry, 40 h. Potency, µM (highest dose often 46.1 µM), for inactives: top-dose activity change, negative = inhibition, hits mostly inhibitors; further: potency means the concentration at half of the fitted maximal effect; on the % scale 0 is the no-effect control and ±100 the full control effect; nearly all actives have a fitted effect of over 60% in size
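Read-out: GFP aggregate count by laser scanning cytometer (488 nm excitation, 500-530 nm emission, 1–25 µm objects >6 SD above background). Cells: PC12, inducible HTTex1-Q103-GFP, 100 nM tebufenozide; compounds titrated.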
HTT ATP protect = protects HTT-Q103 PC12 cells, measured by ATP; PC12 HTT-Q103 induced, cytoprotection, ATP luminescence, 40 h; Potency, µM (doses to about 56.4 µM), for inactives: cytoprotection (ATP increase), hits mostly activators; 0.14% of 230,000 active; AID 1471; further: potency means the concentration at half of the fitted maximal effect; % of control where 0% means no effect; nearly all actives have a fitted effect of over 45% in size
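Readout: ATPlite luminescence (ATP level). Model: stable PC12, inducible Htt exon1 Q103-GFP. Inducer: tebufenozide, 100 nM final. Compounds: dose series. No G418 in medium.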
KDM4E inh = inhibitors of human JMJD2E histone demethylase | B2RXH2 | JMJD2E catalytic domain, FDH-coupled NADH fluorescence (FDH is formaldehyde dehydrogenase) | Potency, µM (titrated, usually from 57.1 µM), for inactives: at the top dose activity change, negative = inhibition, usual class: inhibitors | 1.6% of 230,000 active; active means well fitted inhibition curve with a large enough effect, not every such curve was filed as active; inconclusive means small, poorly fitted or top-dose-only effect, or another doubt; inactive means no such curve, though single readings can be large or run the other way;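 further: potency means the concentration at half of the fitted maximal effect; 0% = wells with enzyme and -100% = buffer wells without enzyme; nearly all actives have a fitted effect of over 50% in size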
Target sequence (B2RXH2 1-337 limits assumed): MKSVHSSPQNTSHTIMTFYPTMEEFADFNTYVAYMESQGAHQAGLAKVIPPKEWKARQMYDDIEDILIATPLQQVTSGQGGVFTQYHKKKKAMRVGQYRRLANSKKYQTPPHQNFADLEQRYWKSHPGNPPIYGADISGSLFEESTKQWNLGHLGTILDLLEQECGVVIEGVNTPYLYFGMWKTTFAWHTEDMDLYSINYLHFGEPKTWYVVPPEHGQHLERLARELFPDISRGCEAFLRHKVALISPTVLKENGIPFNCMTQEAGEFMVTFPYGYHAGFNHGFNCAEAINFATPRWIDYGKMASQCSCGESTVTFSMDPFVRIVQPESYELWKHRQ
TR SRC2 fluor cs = alters Texas Red total fluorescence, flagging assay interference; TRb/SRC2 Texas Red total fluorescence interference; Potency, µM (highest dose often 106 µM), for the others: top-dose fluorescence change, negative = quenching; 0.29% of 280,000 active; AID 1479; active means well fitted curve in either direction with a large enough effect; inconclusive means small, poorly fitted or top-dose-only effect; further: potency means the concentration at half of the fitted maximal effect; on the % scale 0 is the no-effect control and ±100 the full control effect
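Human TRb ligand-binding domain at 0.6 uM with 20 nM Texas Red SRC2 peptide in Tris buffer containing 1 uM T3 and 5% DMSO, incubated with compound 5 h at ambient temperature. Total fluorescence (555/632 nm) calculated as parallel + 2 × perpendicular.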
Active calls of the source: *; ? = inconclusive; . = not tested or not shown; ! = not active in a repeat; [ ] = another dose, or the depositor's remark. Hits are enriched below; roughly 2% of the tested compounds scored in any of these assays. Unless noted, the call rests on the fitted dose curve; in most records, active means well fitted curve in the direction sought with a large enough effect; inconclusive means small, poorly fitted or top-dose-only effect, or another doubt; inactive means no such curve, though single readings can be large; an effect the other way counts as inactive or inconclusive.

SMILES | TRb-SRC2 inh | FBPA coupling cs | HttQ103 aggreg | HTT ATP protect | KDM4E inh | TR SRC2 fluor cs
O=C1c2ccc3c4c(ccc(c24)C(=O)N1CCCCO)C(=O)N(CCCCO)C3=O | -13% | -40* | 5µM* | -233% | ? | 9%
CCc1ccc(N2CSC3=C(C#N)C(c4cccs4)CC(=O)N3C2)cc1 (centres undefined) | 4% | -18 | 0% | -25% | ? | -1%
CC(C)C[C@H](NC(=O)CNC(=O)[C@H](C)NC(=O)[C@H](CC(C)C)NC(=O)[C@H](CCCNC(=N)N)NC(=O)[C@H](Cc1cnc[nH]1)NC(=O)[C@@H](NC(=O)[C@@H](N)C(C)C)[C@@H](C)O)C(=O)N[C@@H](CC(C)C)C(=O)N[C@@H](CO)C(=O)N[C@@H](CCCNC(=N)N)C(=O)N[C@@H](CO)C(=O)NCC(=O)NCC(=O)N[C@H](C(=O)N[C@H](C(=O)N[C@@H](CCCCN)C(=O)N[C@@H](CC(N)=O)C(=O)N[C@@H](CC(N)=O)C(=O)N[C@@H](Cc1ccccc1)C(=O)N[C@H](C(=O)N1CCC[C@H]1C(=O)N[C@H](C(=O)N[C@@H](CC(N)=O)C(=O)N[C@H](C(=O)NCC(=O)N[C@@H](CO)C(=O)N[C@@H](CCCCN)C(=O)N[C@@H](C)C(=O)N[C@@H](Cc1ccccc1)C(N)=O)C(C)C)[C@@H](C)O)C(C)C)C(C)C)C(C)C | 1% | 3 | . | . | . | 0%
COc1ccc(C2=N[C@@H](C(C)C)CO2)cc1 | 0%[201 µM] | 5 | . | -19%[96.6 µM] | . | 2%[201 µM]
NS(=O)(=O)c1ccc(NC(=S)N2CCN(Cc3ccc(Cl)c(Cl)c3)CC2)cc1 | -11% | 1 | 22µM* | -40% | 11% | -3%
Cc1ccc(S(=O)(=O)C(C#N)c2nc3ccccc3nc2N2CCCC2)cc1 (centres undefined) | -6% | -30* | 4% | 10% | ? | -5%
CC(=O)N(c1ccccc1C)C1CCCC1 | -7% | 1 | 1% | ? | 4% | 0%
CCCn1cc(S(=O)(=O)c2cccc(Cl)c2)c(=O)c2cc(F)c(N3CCN(CC)CC3)cc21 | -26% | . | . | . | . | 112µM*[quencher]
NCCC[C@@H](CC(=O)N[C@@H]1CCCC[C@H]1C(=O)N[C@H](CC(=O)N[C@@H](CCC(=O)O)CC(=O)O)Cc1c[nH]c2ccccc12)NC(=O)C[C@H](Cc1c[nH]c2ccccc12)NC(=O)[C@@H]1CCCC[C@H]1N | -5% | -2 | . | 10%[1.9 µM] | ? | -2%
Cc1nc2ccccc2c2oc(C(=O)NCc3ccccn3)cc12 | 0% | 5 | ? | 4% | ? | 0%
CCOC(=O)c1c(C)[nH]c(C)c1S(=O)(=O)N1CCCC(C(=O)N2CCN(c3cccc(C)c3C)CC2)C1 (centres undefined) | -19% | . | . | . | . | ?
CCN(CC)c1ccc(S(=O)(=O)N2CCOCC2)cc1NC(=O)CN1CCN(Cc2ccccc2)CC1 | 5% | -3 | 17%[9.22 µM] | 6%[10 µM] | 28µM* | 0%
COc1ccc(NCCNc2ccc(OC)cc2)cc1 | 5% | -35* | 1% | -1% | -11% | 3%
C=CC(C)n1c(Br)nc2c1c(=O)[nH]c(=O)n2C (centres undefined) | 10% | 1 | -3% | 9% | 1% | 0%
O=C(NCc1ccccc1)c1nc(-c2ccc(Cl)cc2)n2c1CCCCC2 | -4% | . | . | . | . | 20µM*[quencher]
CCOC(=O)c1sc2nc(-c3ccco3)c3c(c2c1N)CC(C)(C)OC3 | -1% | -3 | 31% | -31% | ? | -6%
COc1cc(OC)c2c(=O)cc(-c3ccccc3)oc2c1 | -7% | 4 | 13%[9.22 µM] | -35%[10 µM] | ? | -1%
CCCc1nc2ccccc2c(=O)n1/N=C/c1ccc(O)cc1 | 0% | -1 | ? | -3% | -6% | -1%
O=C(CNC(=O)C(c1ccccc1)c1ccccc1)N/N=C\c1cccc(O)c1 | -3% | 4 | -5%[9.22 µM] | 11%[10 µM] | 2% | -3%
CCC[C@H]1C[C@H](C(=O)NC(C(C)Cl)C2O[C@@H](SC)C(OP(=O)(O)O)[C@@H](O)[C@@H]2O)N(C)C1 (some centres undefined) | 0% | 9 | . | . | . | ?
COc1ccc2c(c1)C(=O)CCC2c1ccccc1 (centres undefined) | . | 1 | . | . | . | .
NNC(=O)c1cncc(Br)c1 | -3% | 11 | 0%[9.22 µM] | -3%[10 µM] | 97% | -2%
O=C1COc2ccc(-c3cc(-c4ccc(Cl)cc4)c4c(n3)-c3ccccc3OC4)cc2N1 | -7% | . | . | . | . | 10µM*[quencher]
O=C(CCCc1ccccc1)NCc1cn2ccsc2n1 | 2% | 0 | ? | 5% | 6% | -1%
Cc1ccc2cc(C#N)c(N3CCCN(C(=O)C4CCCO4)CC3)nc2c1 (centres undefined) | -2% | -3 | -6% | -20% | ? | -1%
SMILES | TRb-SRC2 inh | FBPA coupling cs | HttQ103 aggreg | HTT ATP protect | KDM4E inh | TR SRC2 fluor cs
O=C(CN(C(=O)c1ccc(Cl)cc1)C1CCCCC1)Nc1ccc(Cl)c([N+](=O)[O-])c1 | 3% | 1 | 13µM* | 28%[1.9 µM] | 3% | -34%
CCOC(=O)CSc1nc2cc(C(=O)N3CCCC3)ccc2c(=O)n1Cc1ccccc1 | 9% | -5 | 3% | 5% | -8% | 2%
CN(C)c1ccc(/C=C/c2cc[n+](C)cc2)cc1 | ? | -2 | 2.5µM* | -70% | 0% | 45µM*[fluorescent]
Cc1[nH]c2ccccc2c1CC#N | 6% | -1 | -3%[9.22 µM] | 22%[10 µM] | 1% | -4%
c1ccc(CCc2nn3c(-c4ccncc4)nnc3s2)cc1 | -28% | 0 | 1.1µM* | 10%[10 µM] | -4% | 3%
CCCN1CCCc2cc(CN)ccc21 | -9% | -52* | 13µM* | -16%[10 µM] | ? | 9%
CCCCC1=CC2=CC(=O)C(C)(OC(=O)CC)C(=O)C2=CN1C1CCCCC1 (centres undefined) | 10%[11.2 µM] | -19 | 10%[9.22 µM] | ? | 28µM*! | -2%[11.2 µM]
CC(C)C(=O)SCCCCCCC(=O)Nc1nc(-c2ccccc2)cs1 | 3% | -2 | . | . | . | -1%
CCOC(=O)c1c(CN(C)C)n(C)c2c(O)c(N=NC(N)=O)c3ccc(Br)cc3c12 | . | -31* | . | . | . | .
CCOc1ccccc1CNC(=O)CCC(=O)N1CCSc2ccccc21 | -7% | . | . | . | . | 1%
CSCC[C@H](NC(=O)CN)C(=O)N[C@@H](CC(=O)O)C(=O)N[C@@H](CO)C(=O)N[C@@H](CC(C)C)C(=O)N[C@@H](C)C(=O)N[C@@H](Cc1ccccc1)C(=O)N[C@@H](CO)C(=O)NCC(=O)NCC(=O)N[C@@H](CC(C)C)C(N)=O | 2% | 1 | . | . | . | -2%
CC(NC(=O)C1CCN(S(=O)(=O)c2ccc(F)cc2)CC1)c1ccccc1 (centres undefined) | 3% | . | . | . | . | -3%
O=C(CCl)N(c1ccccc1)C1CCS(=O)(=O)C1 (centres undefined) | -3% | 2 | 8.9µM* | 13%[10 µM] | 4% | 1%
CCOC(=O)c1sc2nc(CN3CCCCC3)nc(Cl)c2c1C | -5% | -1 | 17% | 19%[10 µM] | ? | -3%
Cc1cc(NC(c2cccnc2)c2ccc3cccnc3c2O)no1 (centres undefined) | -7% | -13 | ? | -86% | ? | -1%
CN1CCc2c(sc3c2C(=O)NC(c2ccccn2)N3)C1 (centres undefined) | 10µM* | -62* | 32% | -8%[0.074 µM] | ? | 45µM*[fluorescent]
CCOc1ccc(Nc2nc(Cc3nnc(SCC(=O)c4ccc(C)c(C)c4)o3)cs2)cc1 | 3% | 3 | 10µM* | -16% | 8% | 0%
C[n+]1cc2c3c(ccc2c2ccc4cc5c(cc4c21)OCO5)OCO3 | 0% | -43*! | 6.3µM* | -98% | ? | -3%
Cc1nc2ccn(Cc3cccs3)c(=O)c2cc1C(=O)N1CCN(c2ccccc2F)CC1 | 5% | . | . | . | . | 0%
Cc1[nH][nH]c(=O)c1C(c1ccc(-c2ccc(C(=O)O)cc2)o1)c1c(C)[nH][nH]c1=O | -27% | -63* | 18% | -42% | ? | -5%
CCN(CC)c1cc2c(cc1F)c(=O)c(S(=O)(=O)c1ccc(OC)cc1)cn2CC | -25% | . | . | . | . | 50µM*[quencher]
Fc1ccc(-n2nnc(-c3cccnc3)n2)cc1 | -4% | 2 | 8%[9.22 µM] | -7%[10 µM] | 15% | -2%
CCc1nnc(NC(=O)CSc2nccn2Cc2ccc(F)cc2)s1 | -6% | . | . | . | . | 1%
COc1cc(OC)c(NC(C)C(=O)NCc2ccccc2)cc1Cl (centres undefined) | 13% | -50* | -10% | -33% | -29% | -1%
CCOC(=O)c1c(NC(=O)C(=O)N/N=C/c2ccccc2OC)sc2c1CCCCC2 | -5% | 4 | -7% | 14%[10 µM] | -1% | 0%
COC(=O)c1cc2sc(C)cc2n1Cc1nc(-c2ccc(C)cc2)oc1C | -15% | . | . | . | . | 89µM*[quencher]
COc1cc(NC(=O)CCS(=O)(=O)c2ccc3c(c2)CC(=O)N3C)cc(OC)c1OC | 0% | . | . | . | . | 1%
